This is part of a sample that, as a whole, favours compounds with a hit. Of some 83,000 tested, about 20% had one in any assay.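 Cells were grown in 96-well plates and exposed to the test compound at a single concentration for 48 hours; results are reported as percent growth, with values below 10 considered active.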 Activity calls are given as the source filed them.
Key:
Experiment in all cases: NCI-60 one-dose screen, 48 h (100 = growth as untreated, 0 = no growth, -100 = all killed)
Details in all cases: 10 µM unless noted
SN12C renal = system: SN12C renal
UO-31 renal = system: UO-31 renal
TK-10 renal = system: TK-10 renal
ACHN renal = system: ACHN renal
CAKI-1 renal = system: CAKI-1 renal
A498 renal = system: A498 renal
CCRF-CEM leukemia = system: CCRF-CEM leukemia
MOLT-4 leukemia = system: MOLT-4 leukemia
SR leukemia = system: SR leukemia

Measured: growth

O=S1(=O)CCN(Cc2ccccc2)CC1
inactive: SN12C renal 101% | UO-31 renal 103% | TK-10 renal 94.3% | ACHN renal 97% | CAKI-1 renal 89.1% | A498 renal 75.9% | CCRF-CEM leukemia 98.1% | MOLT-4 leukemia 105% | SR leukemia 87.3%

COc1ccc(-c2cn3c(C(=O)Nc4ccccc4Cl)c(-c4ccccc4)c4c3n2CCCC4)cc1
inactive: SN12C renal 82.7% | UO-31 renal 62.8% | TK-10 renal 72.2% | ACHN renal 80.9% | CAKI-1 renal 81.6% | A498 renal 74.9% | CCRF-CEM leukemia 66% | MOLT-4 leukemia 69.8% | SR leukemia 62.8%

CCCC(c1nnnn1C1CCCCC1)N1CCN(C(=O)c2ccco2)CC1 (configuration not stated)
inactive: SN12C renal 73.6% | UO-31 renal 82.3% | TK-10 renal 86.7% | ACHN renal 84.6% | CAKI-1 renal 66.4% | A498 renal 44.1% | CCRF-CEM leukemia 24.1% | MOLT-4 leukemia 26.9%
active: SR leukemia 6.95%

CCOC(=O)c1ccc2[nH]c(-c3ccccc3)cc(=O)c2c1
inactive: SN12C renal 98.2% | UO-31 renal 97.1% | TK-10 renal 112% | ACHN renal 97.5% | CAKI-1 renal 98.5% | A498 renal 94.4% | CCRF-CEM leukemia 89.7% | MOLT-4 leukemia 94% | SR leukemia 96%

c1ccc(-c2ccc(-c3nc4ccccc4[nH]3)cc2)cc1
inactive: SN12C renal 92.9% | UO-31 renal 67.4% | TK-10 renal 84.7% | ACHN renal 90.7% | CAKI-1 renal 93.6% | A498 renal 88.6% | CCRF-CEM leukemia 38.4% | MOLT-4 leukemia 56.9% | SR leukemia 58.8%

COc1cc(NC(=O)CCSc2nc3ccccc3c(=O)n2Cc2ccccc2)cc(OC)c1OC
inactive: SN12C renal 82.9% | UO-31 renal 45.7% | TK-10 renal 108% | ACHN renal 78.5% | CAKI-1 renal 72.5% | A498 renal 64.6% | CCRF-CEM leukemia 74.5% | MOLT-4 leukemia 69.3%

CCCCC(O)(c1ccc(Cl)cc1)C(CN1CCOCC1)c1ccc(Cl)cc1 (configuration not stated)
active: SN12C renal 9.55% | MOLT-4 leukemia 6.34% | SR leukemia 5.35%
inactive: UO-31 renal 16.1% | TK-10 renal 52.9% | ACHN renal 33.2% | CAKI-1 renal 26.5% | A498 renal 36% | CCRF-CEM leukemia 22.3%

COc1cc(-c2c3c(cn2S(=O)(=O)c2ccccc2)-c2nc(N)sc2CC3)cc(OC)c1OC
inactive: SN12C renal 54.1% | UO-31 renal 30.5% | TK-10 renal 53.4% | ACHN renal 49.9% | CAKI-1 renal 34.2% | A498 renal 21.1% | MOLT-4 leukemia 23.5%
active: CCRF-CEM leukemia 7.05% | SR leukemia 9.55%

COc1ccc(C2NCCc3c2[nH]c2ccccc32)cc1CN1CCN(c2ccc(F)cc2)CC1 (configuration not stated)
active: UO-31 renal 2.15%
inactive: SN12C renal 55.6% | TK-10 renal 56.6% | ACHN renal 64.7% | CAKI-1 renal 28.8% | A498 renal 89.8% | CCRF-CEM leukemia 16.3% | MOLT-4 leukemia 23.6% | SR leukemia 19.9%

COc1ccc(-c2nc(N3CCN(C(=O)C4CCCCC4)CC3)c3c4c(sc3n2)CCCC4)cc1
inactive: SN12C renal 77.2% | ACHN renal 33.5% | A498 renal 57.1%
active: UO-31 renal -7.01% | TK-10 renal -40.1% | CAKI-1 renal -12.1% | CCRF-CEM leukemia 5.79% | MOLT-4 leukemia 1.83% | SR leukemia -33.2%

COc1cc(-c2c3c(c(Br)n2Cc2ccccc2)-c2nc(N)sc2CC3)cc(OC)c1OC
inactive: SN12C renal 85.7% | UO-31 renal 70.6% | TK-10 renal 119% | ACHN renal 88.3% | CAKI-1 renal 97.4% | A498 renal 80.5% | CCRF-CEM leukemia 44.4% | MOLT-4 leukemia 50.6% | SR leukemia 40.2%

CC(C)CCNCC(O)Cn1c2ccccc2c2ccccc21 (configuration not stated)
active: UO-31 renal -14.4% | ACHN renal 2.8% | CAKI-1 renal -0.189% | A498 renal 3.02% | MOLT-4 leukemia 2.44% | SR leukemia 3.35%
inactive: SN12C renal 19.4% | TK-10 renal 33.1% | CCRF-CEM leukemia 13%

CCCCCCc1cc2cc(-c3csc(/C=C/c4ccccc4)n3)c(=O)oc2cc1O
active: A498 renal -25.3% | CCRF-CEM leukemia 2.21% | MOLT-4 leukemia 4.75% | SR leukemia -7.16%
inactive: SN12C renal 34.9% | UO-31 renal 13.5% | TK-10 renal 49% | ACHN renal 41.6% | CAKI-1 renal 32.8%

COc1cc(CNC(=O)c2ccsc2Nc2ccnc(C(F)(F)F)c2)ccc1O
inactive: SN12C renal 94.6% | UO-31 renal 82.7% | TK-10 renal 99.8% | ACHN renal 98.2% | CAKI-1 renal 95.7% | A498 renal 93% | CCRF-CEM leukemia 83.7% | MOLT-4 leukemia 85.4%

CCC1=C[C@@H]2CN(C1)Cc1c([nH]c3ccccc13)[C@@](C(=O)OC)(c1cc3c(cc1OC)N(C)[C@H]1[C@@](O)(C(=O)OC)[C@H](OC(C)=O)[C@]4(CC)[C@@H]5C[C@@H]5CN5CC[C@]31[C@@H]54)C2
active: UO-31 renal 3.11% | A498 renal -24.5% | CCRF-CEM leukemia 1.97% | MOLT-4 leukemia -3.35% | SR leukemia -19.3%
inactive: SN12C renal 19.3% | TK-10 renal 24.2% | ACHN renal 19.6% | CAKI-1 renal 24.9%

CCOC(=O)C(CC(=O)O)=C(C(=O)OCC)C(=O)OCC
inactive: SN12C renal 104% | UO-31 renal 98.8% | TK-10 renal 120% | ACHN renal 105% | CAKI-1 renal 99.6% | A498 renal 104% | CCRF-CEM leukemia 110% | MOLT-4 leukemia 95.8% | SR leukemia 95.8%

CCOc1cccc(/C=N/NC(=O)C(=O)Nc2cccc(C(F)(F)F)c2)c1O
inactive: SN12C renal 30.6% | TK-10 renal 46.1% | ACHN renal 16.6% | A498 renal 55.9% | CCRF-CEM leukemia 14.1% | MOLT-4 leukemia 19.1% | SR leukemia 15.9%
active: UO-31 renal 9.54% | CAKI-1 renal 9.87%

O=C(N/N=C/c1ccccc1Cl)C(=O)Nc1cccc(C(F)(F)F)c1
inactive: SN12C renal 92.7% | UO-31 renal 90.8% | TK-10 renal 83.7% | ACHN renal 76% | CAKI-1 renal 97.6% | A498 renal 89.3% | CCRF-CEM leukemia 100% | MOLT-4 leukemia 92.1% | SR leukemia 65.1%

CCN(CC)c1cc(C)c2cc(NC(=O)c3cccc(OC)c3)ccc2n1
inactive: SN12C renal 79.1% | UO-31 renal 81.6% | TK-10 renal 114% | ACHN renal 91.2% | CAKI-1 renal 73.2% | A498 renal 29.2% | CCRF-CEM leukemia 24.8% | MOLT-4 leukemia 32.7% | SR leukemia 43.5%

O=S(=O)(c1ccccc1)n1cc2c(c1-c1ccccc1)CCc1sc(Nc3ccccc3)nc1-2
inactive: SN12C renal 77.1% | UO-31 renal 70.4% | TK-10 renal 100% | ACHN renal 77.9% | CAKI-1 renal 75.8% | A498 renal 89.4% | CCRF-CEM leukemia 72.6% | MOLT-4 leukemia 76% | SR leukemia 79.3%

O=C(Cc1ccccc1)NC(c1ccc(Cl)cc1)c1c(O)ccc2ccccc12 (configuration not stated)
inactive: SN12C renal 14.9% | TK-10 renal 17.1% | ACHN renal 10.1% | A498 renal 32.8% | CCRF-CEM leukemia 13.4%
active: UO-31 renal -7.48% | CAKI-1 renal 4.37% | MOLT-4 leukemia 9.11% | SR leukemia 4.83%

Cc1ccc(Cn2c(N3CCC(C(=O)NCc4cccs4)CC3)nc3ccccc32)cc1
inactive: SN12C renal 87.9% | UO-31 renal 65% | TK-10 renal 95.7% | ACHN renal 98.5% | CAKI-1 renal 89.1% | A498 renal 62.4% | MOLT-4 leukemia 21.6%
active: CCRF-CEM leukemia 8.48% | SR leukemia -37%

O=C(CSc1ccc2nnc(-c3cccc(F)c3)n2n1)Nc1ccc2c(c1)OCO2
inactive: SN12C renal 80.5% | UO-31 renal 70.4% | TK-10 renal 112% | ACHN renal 87.9% | CAKI-1 renal 84.1% | A498 renal 104% | CCRF-CEM leukemia 32.5% | MOLT-4 leukemia 62.1% | SR leukemia 56.3%

Brc1ccc(Nc2nc3ccccc3nc2Nc2ccc(Br)cc2)cc1
active: SN12C renal -9.63% | UO-31 renal -25.7% | TK-10 renal -55.4% | ACHN renal 4.91% | CAKI-1 renal -16.3% | A498 renal -18.1% | CCRF-CEM leukemia -15% | MOLT-4 leukemia -21.4% | SR leukemia -23.5%

CCCCc1c(CCC)c(=N)c2ccccc2n1C
active: SR leukemia 6.82%
inactive: SN12C renal 79.7% | UO-31 renal 65.6% | TK-10 renal 84.3% | ACHN renal 78.4% | CAKI-1 renal 81% | A498 renal 75.9% | CCRF-CEM leukemia 49.8% | MOLT-4 leukemia 60.6%

COc1ccc(-c2nc(-c3ccccc3)c(-c3ccccc3)[nH]2)cc1OC1CCCCC1
inactive: SN12C renal 81.6% | UO-31 renal 59.3% | TK-10 renal 115% | ACHN renal 68.9% | CAKI-1 renal 71.7% | A498 renal 68.2% | CCRF-CEM leukemia 91.6% | MOLT-4 leukemia 79.4%

Nc1ccc(-c2nc3cc(Oc4ccc(Oc5ccc6[nH]c(-c7ccc(N)cc7)nc6c5)cc4)ccc3[nH]2)cc1
inactive: SN12C renal 90.4% | UO-31 renal 97.7% | TK-10 renal 112% | ACHN renal 101% | CAKI-1 renal 120% | A498 renal 91.5% | CCRF-CEM leukemia 100% | MOLT-4 leukemia 96.8% | SR leukemia 91.9%

CCn1c(SCC(=O)Nc2cc(C(F)(F)F)ccc2Cl)nc2ccccc2c1=O
inactive: SN12C renal 57.1% | UO-31 renal 22.7% | TK-10 renal 33.7% | ACHN renal 39.1% | CAKI-1 renal 48.4% | A498 renal 35.6%
active: CCRF-CEM leukemia -3.31% | MOLT-4 leukemia -7.72% | SR leukemia -16.2%

COc1cc(C(=O)Nc2ccc(-c3nc4ccccc4[nH]3)cc2)cc(OC)c1OC
inactive: SN12C renal 45.4% | UO-31 renal 49.5% | TK-10 renal 60.1% | ACHN renal 61.9% | CAKI-1 renal 55.9% | A498 renal 37.6% | CCRF-CEM leukemia 36.5% | MOLT-4 leukemia 41.3% | SR leukemia 10.1%

CCOc1ccc2c(c1)CN(Cc1ccc(Cl)cc1)CO2
inactive: SN12C renal 67.7% | UO-31 renal 40.5% | TK-10 renal 20.1% | ACHN renal 33.2% | CAKI-1 renal 54.2% | A498 renal 39.5% | CCRF-CEM leukemia 78.1% | MOLT-4 leukemia 83.2% | SR leukemia 41.5%

From PubChem BioAssay (NCI)
